Screen size: about 48,000 compounds; about 13,000 (27%) showed an effect of 50% or more. The list shows a part of the results.

This assay has as its system Wolbachia pipientis. Description: Anti-Wolbachia Cell-Based Screen. Particulars: 5 µM. Also on record: scale not given: in the data most compounds retested in dose-response had high values. The format is functional.
For `Cc1nn(C)cc1-c1cncn1CCc1ccc2c(c1)OCCO2.Cl`, the “Percent Effect” value is 107.7%.
In the case of `O=C(O)C(F)(F)F.O=C(c1ccc[nH]1)N1CCCn2c(CNC3CCC3)nnc2C1`, the “Percent Effect” value amounted to 88.36%.
For `Cn1cc(CN2CCc3c(c(COCC#N)nn3C)C2)cn1`, the “Percent Effect” value is reported as -10.53%.
With `CCOCC(O)CN1CCN(C(=O)C2CC2)CC1` (configuration not stated), the “Percent Effect” value is 3.304%.
For `O=C(NC1(c2nccs2)CCCC1)c1cc(C2CC2)on1`, the “Percent Effect” value is recorded as -6.868%.
In the case of `Cc1cnc(N2CCOC3(CCCN(c4ncccn4)C3)C2)nc1` (configuration not stated), the “Percent Effect” value is -13.37%.
For `Cc1ccnc(NC(=O)c2ccc(Br)o2)c1`, the “Percent Effect” value is -3.231%.
For `O=C(NCc1cc[nH]n1)N1CCC(Oc2ccccc2Cl)CC1`, the “Percent Effect” value is -25.2%.
For `CCN(CC)S(=O)(=O)NC(C)C(=O)N(C)C` (configuration not stated) the value was -9.888%; for `CCCc1nc(N2CCCC(CCOC)C2)c2cnn(C)c2n1` (configuration not stated), 105.9%.
With `Cc1ccc(CN2CCCC3(CCCC(=O)N3C)C2)s1.O=C(O)C(F)(F)F` (configuration not stated), the “Percent Effect” value is listed as 5.855%.
Consider `O=C(c1cccnc1)N1CCC(Oc2cccc(C(F)(F)F)c2)CC1`, for which the “Percent Effect” value is listed as 6.335%.
Consider `CN1C[C@@H](NC(=O)c2cc(F)cc(F)c2)C[C@H]1C(=O)NCc1ncc[nH]1`, for which the “Percent Effect” value is reported as 4.795%.
Turning to `CN(Cc1ccco1)C(=O)NCc1ccnc(SC(C)(C)C)c1`, the “Percent Effect” value was determined as 12.7%.
The value for `O=C(NCCc1cccs1)N1CCCC2(CCC(=O)N(C3CC3)C2)C1` (configuration not stated) was -0.08952%; that for `COC(=O)c1cccc(S(=O)(=O)NC(=O)c2cccc(OC)c2OC)c1` was 4.901%; that for `CCOC(=O)CCCNc1nc(C(C)(C)C)nc2c1cnn2C` was 0.3135%.
The value for `Cc1nc(CN2CCCC2c2noc(C(C)C)n2)oc1C` (configuration not stated) was 98.12%; that for `Cn1ccc(C(=O)NC2CCC23CCN(Cc2nccs2)CC3)c1` (configuration not stated) was 125.2%.
With `Cc1ncc(C(=O)NC2CCc3nccn3C2)c(C(C)C)n1` (configuration not stated), the “Percent Effect” value is recorded as 126.1%.
As to `CCN(Cc1ccoc1)C(=O)c1cc(C)c(C)c(S(N)(=O)=O)c1`, the “Percent Effect” value is -19.87%.
As for `COCCCC1(CO)CCCN(CCOC)C1` (configuration not stated), the “Percent Effect” value was determined as 5.578%.
Regarding `O=C(NCC1(CO)CC1)c1ccccc1F`, the “Percent Effect” value is listed as -18.48%.
`O=C(O)C(F)(F)F.O=C(O)C(F)(F)F.c1ccc(OC2COC3(CCN(CC4CC4)CC3)C2)nc1` (configuration not stated): the “Percent Effect” value was found to be -30.37%.
Regarding `Fc1ccc(C2(NCc3noc(C4CC4)n3)CCC2)cc1`, the “Percent Effect” value turned out to be 7.462%.
For `Cn1ccc(C(=O)Nc2nc(-c3ccc4c(c3)CCO4)cs2)cc1=O` the value was -8.772%; for `CCc1cnc(CN(C(C)=O)C2CCN(CCc3cccs3)C2)o1` (configuration not stated), 1.615%.
In the case of `Cn1cc(C(=O)NC[C@@H]2OC[C@H]3CN(Cc4ccco4)CC[C@H]32)cn1.O=C(O)C(F)(F)F`, the “Percent Effect” value was determined as 1.243%.
The value for `COc1ccc(Cc2nnc3n2N=C(C(C)(C)C)CS3)cc1` was 3.244%.
Consider `CN1C(Cn2cccn2)C[C@@H]2CN(C(=O)c3cccc(C#N)c3)CC[C@@H]21.O=C(O)C(F)(F)F.O=C(O)C(F)(F)F` (some centres not stated), for which the “Percent Effect” value is listed as 118.1%.
For `Nc1nccc(NCc2cc3n(n2)CCCN(C(=O)C2CCC2)C3)n1`, the “Percent Effect” value was -4.748%.
The value for `CCN(CC)Cc1ccc(C(=O)N2CCCC2c2cnn(C)c2)o1` (configuration not stated) was 101.4%; that for `COCCn1cnnc1CN(C)c1nc(N)ncc1C` was 15.34%.
Turning to `CC(C)NC(=O)N1CCc2onc(C(=O)NCCN(C)C)c2C1.O=C(O)C(F)(F)F`, the “Percent Effect” value was -1.789%.
On to `Cn1cncc1C(=O)N1CCOC2(COCCN(CC3CC3)C2)C1.O=C(O)C(F)(F)F` (configuration not stated), for which the “Percent Effect” value was 104.1%.
With `CN(C)C(C(=O)N1CCN(CCn2cccc2)CC1)c1ccc(F)cc1` (configuration not stated), the “Percent Effect” value worked out at -11.45%.
With `COCCOc1ccc(CNc2cnc3ccccc3n2)cn1`, the “Percent Effect” value worked out at 132.7%.
`O=C1Nc2ccccc2/C1=C1\CCCCN1`: the “Percent Effect” value amounted to 114.3%.
In the case of `Cn1nccc1-c1ccc2nc(C3CCN(CC4CC4)CC3)nn2c1.O=C(O)C(F)(F)F.O=C(O)C(F)(F)F`, the “Percent Effect” value stood at 97.48%.
For `NC(=O)C1CN(Cc2c[nH]cn2)CCN(C2CCOCC2)C1` (configuration not stated), the “Percent Effect” value came out at -9.995%.
With `COc1c(C2CCCN2c2ncnc3ccsc23)c(C)nn1C` (configuration not stated), the “Percent Effect” value is recorded as 5.005%.
Consider `CN(c1ccc(F)c(F)c1)S(=O)(=O)c1cc2c(c(C(=O)O)c1)OCCO2`, for which the “Percent Effect” value was -16.04%.
The value for `CC(C)C(=O)N1CCCC2(CC(C(=O)NCc3cccnc3)=NO2)C1.O=C(O)C(F)(F)F` (configuration not stated) was -6.89%; that for `CCOCCC(=O)N1CC(=O)Nc2cc(Br)ccc21` was 10.79%.
Regarding `O=C(O)[C@@H]1CCN(C(=O)c2cscn2)[C@@H]1c1ccc(F)cc1`, the “Percent Effect” value stood at 132.5%.
The value for `COCc1ncn(Cc2nc(-c3ccco3)oc2C)n1` was -24.79%.
Turning to `Cc1cc(C)c(CNC(=O)N2CCCC2c2cccc(F)c2)c(=O)[nH]1` (configuration not stated), the “Percent Effect” value was found to be 115.9%.
For `Cc1ccnc(OC[C@@]23CCO[C@@H]2CCN(c2ncc(F)cn2)C3)n1.O=C(O)C(F)(F)F` the value was -3.381%; for `CS(=O)(=O)N1CCC(C(=O)N2CCN(Cc3cccc(Cl)c3)CC2)CC1`, -5.012%; for `Cc1cccc(-n2cc(C(=O)N3CCCC(n4cccn4)C3)nn2)c1` (configuration not stated), 4.017%.
With `Cc1noc(CNc2cc3c(cc2Cl)OCCCO3)n1`, the “Percent Effect” value is listed as 2.534%.
For `CCN(CCNCc1ccc(C#N)cc1)C1CC1`, the “Percent Effect” value worked out at -16.49%.
For `CN(Cc1cccnc1)[C@@H]1CN(c2ncc(F)cn2)[C@@H]2CCCO[C@H]12` the value was 115.7%; for `O=S(=O)(Cc1ccccc1)NC[C@H]1Cn2ccnc2CO1`, -7.74%.
Consider `COc1ccccc1-c1noc(CN2CCCC2Cn2cccn2)n1` (configuration not stated), for which the “Percent Effect” value was -4.509%.
As to `CC(Cn1cc(Cl)cn1)C(=O)Nc1ccc(CN2CCCCCC2)cc1` (configuration not stated), the “Percent Effect” value came to 106.4%.
As for `CCOc1ccc(CN2CCC3(CC2)CNC(=O)C3)cn1`, the “Percent Effect” value is recorded as -1.206%.
In the case of `O=C(NCc1ccc2c(c1)CCCO2)c1cn2c(n1)CNCC2`, the “Percent Effect” value is on record as -2.912%.
For the compound `Cc1cnn(CCNCc2cc(C)no2)c1`, the “Percent Effect” value amounted to 0.9077%.
As for `CCCN1Cc2cc(Br)ccc2OCC1=O`, the “Percent Effect” value was 11.44%.
On to `CN(C)C(=O)c1cccc(NC(=O)Cc2cc(F)ccc2F)n1`, for which the “Percent Effect” value is reported as -6.771%.
On to `COc1cccc(C(=O)N2CCN(Cc3nc(C(C)C)no3)CC2)c1`, for which the “Percent Effect” value is reported as 117.9%.
